Reference: ChEMBL document CHEMBL3988442, “University of Dundee, Small-Polar-MMV Screening Library” (2021)
Where “and” joins values, the source holds several entries; their conditions need not be identical. Identical values can stand only once. For some assays here: Potency and affinity values are given separately.

Tests used:
[1] = target: T1, Methionyl-tRNA synthetase, putative (Leishmania donovani (strain BPK282A1)) (UniProt E9BF75); test: Leishmania donovani Methionine tRNA synthetase (LdMetRS):v7. Dose response assay; assay type: functional; design: conc 80 nM, time 150 minutes
T1 sequence (whole entry): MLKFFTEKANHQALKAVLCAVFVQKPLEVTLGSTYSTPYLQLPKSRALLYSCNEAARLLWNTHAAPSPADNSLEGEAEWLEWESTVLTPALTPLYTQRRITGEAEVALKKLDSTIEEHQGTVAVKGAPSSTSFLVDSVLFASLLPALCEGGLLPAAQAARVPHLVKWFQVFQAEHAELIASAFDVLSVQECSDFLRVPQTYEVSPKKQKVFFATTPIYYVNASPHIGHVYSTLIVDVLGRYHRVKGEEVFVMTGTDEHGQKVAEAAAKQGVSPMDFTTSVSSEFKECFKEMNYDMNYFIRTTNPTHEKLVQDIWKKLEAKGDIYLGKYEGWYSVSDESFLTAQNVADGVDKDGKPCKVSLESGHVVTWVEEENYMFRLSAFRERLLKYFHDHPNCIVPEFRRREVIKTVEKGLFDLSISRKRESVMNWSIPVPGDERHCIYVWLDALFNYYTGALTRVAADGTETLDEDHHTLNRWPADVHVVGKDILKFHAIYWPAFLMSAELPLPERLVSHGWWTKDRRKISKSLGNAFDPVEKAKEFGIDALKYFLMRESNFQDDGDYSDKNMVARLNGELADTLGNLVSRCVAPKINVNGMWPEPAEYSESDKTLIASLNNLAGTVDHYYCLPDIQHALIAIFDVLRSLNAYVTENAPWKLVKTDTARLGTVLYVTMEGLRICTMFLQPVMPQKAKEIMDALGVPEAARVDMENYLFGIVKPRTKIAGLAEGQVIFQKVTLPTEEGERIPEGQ

[2] = target: Protein translocase subunit SecA (Escherichia coli (strain K12)) (UniProt P10408); test: Assay to Identify E. coli SecA ATPase Inhibitors; assay type: functional; design: scale not given: direction of the effect not stated beside the values; conditions: 30 µM
Chain of Protein translocase subunit SecA (Escherichia coli (strain K12)) (P10408 whole entry): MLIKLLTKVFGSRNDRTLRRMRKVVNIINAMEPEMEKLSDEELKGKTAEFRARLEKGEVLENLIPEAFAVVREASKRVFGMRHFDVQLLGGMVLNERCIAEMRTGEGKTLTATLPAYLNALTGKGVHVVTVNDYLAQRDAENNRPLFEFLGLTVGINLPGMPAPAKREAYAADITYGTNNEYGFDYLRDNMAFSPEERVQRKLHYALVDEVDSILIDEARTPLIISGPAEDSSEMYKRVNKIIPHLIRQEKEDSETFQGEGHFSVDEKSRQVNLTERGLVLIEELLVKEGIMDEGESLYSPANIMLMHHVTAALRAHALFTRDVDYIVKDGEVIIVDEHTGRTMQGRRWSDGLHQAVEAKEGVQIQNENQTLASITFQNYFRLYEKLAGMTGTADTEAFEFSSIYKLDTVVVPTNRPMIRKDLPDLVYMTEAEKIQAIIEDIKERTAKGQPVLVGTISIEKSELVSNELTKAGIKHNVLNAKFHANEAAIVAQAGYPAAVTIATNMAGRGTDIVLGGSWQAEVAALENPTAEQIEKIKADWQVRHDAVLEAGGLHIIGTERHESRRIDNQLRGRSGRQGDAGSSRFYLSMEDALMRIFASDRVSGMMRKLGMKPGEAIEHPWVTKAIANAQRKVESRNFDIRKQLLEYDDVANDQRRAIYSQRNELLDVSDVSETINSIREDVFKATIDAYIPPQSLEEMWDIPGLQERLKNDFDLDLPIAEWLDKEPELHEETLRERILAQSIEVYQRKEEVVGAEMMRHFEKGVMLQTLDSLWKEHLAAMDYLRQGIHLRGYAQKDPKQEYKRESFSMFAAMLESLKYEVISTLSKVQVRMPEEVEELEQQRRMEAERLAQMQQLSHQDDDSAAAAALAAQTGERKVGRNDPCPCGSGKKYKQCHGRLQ

[3] = target: T2, Ubiquitin-activating enzyme e1, putative (Leishmania donovani (strain BPK282A1)) (UniProt E9BSI1); test: Leishmania donovani Ubiquitin Activating Enzyme (LdE1); assay type: functional; design: scale not given: direction of the effect not stated beside the values; conditions: 30 µM
T2 sequence (whole entry): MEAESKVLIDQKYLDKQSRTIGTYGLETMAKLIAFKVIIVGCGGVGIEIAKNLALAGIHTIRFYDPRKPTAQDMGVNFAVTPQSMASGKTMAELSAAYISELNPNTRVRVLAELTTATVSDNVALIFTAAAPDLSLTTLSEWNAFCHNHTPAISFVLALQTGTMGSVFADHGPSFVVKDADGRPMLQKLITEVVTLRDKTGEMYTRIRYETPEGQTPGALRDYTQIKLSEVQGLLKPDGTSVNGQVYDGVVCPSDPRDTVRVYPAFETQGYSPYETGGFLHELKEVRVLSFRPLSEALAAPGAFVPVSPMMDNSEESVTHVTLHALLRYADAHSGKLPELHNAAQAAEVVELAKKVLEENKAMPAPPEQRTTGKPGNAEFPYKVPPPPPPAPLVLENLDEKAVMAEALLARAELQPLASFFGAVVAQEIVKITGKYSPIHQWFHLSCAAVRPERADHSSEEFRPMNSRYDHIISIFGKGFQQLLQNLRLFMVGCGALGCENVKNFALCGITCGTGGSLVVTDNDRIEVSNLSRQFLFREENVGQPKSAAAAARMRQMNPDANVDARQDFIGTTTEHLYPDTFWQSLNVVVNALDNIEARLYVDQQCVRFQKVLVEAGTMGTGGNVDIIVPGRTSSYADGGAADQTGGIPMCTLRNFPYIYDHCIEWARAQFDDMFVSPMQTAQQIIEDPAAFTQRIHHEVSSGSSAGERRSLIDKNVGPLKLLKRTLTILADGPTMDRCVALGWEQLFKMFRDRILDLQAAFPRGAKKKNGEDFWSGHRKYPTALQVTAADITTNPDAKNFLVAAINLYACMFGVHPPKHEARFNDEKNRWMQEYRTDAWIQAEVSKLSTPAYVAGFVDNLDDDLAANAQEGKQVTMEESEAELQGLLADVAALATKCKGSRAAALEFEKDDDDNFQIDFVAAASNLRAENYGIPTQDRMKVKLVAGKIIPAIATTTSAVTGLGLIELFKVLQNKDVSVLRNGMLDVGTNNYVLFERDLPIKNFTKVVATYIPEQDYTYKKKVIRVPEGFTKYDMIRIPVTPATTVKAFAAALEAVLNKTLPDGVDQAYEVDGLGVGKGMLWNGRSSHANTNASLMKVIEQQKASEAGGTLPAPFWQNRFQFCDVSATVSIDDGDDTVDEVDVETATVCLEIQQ

[4] = target: AMP-activated protein kinase, AMPK (Homo sapiens) (UniProt P54646+O43741+P54619+Q9UGJ0+Q9Y478+Q13131+Q9UGI9); test: AMP-dependent Kinase enzyme assay. An in vitro enzyme assay that detects ADP turnover that is directly proportional to AMPK activity. This uses naive AMPK that is activated during the assay with MK-8722; assay type: functional; design: scale not given: direction of the effect not stated beside the values; conditions: 30 µM
[5] = target: Sialic acid-binding Ig-like lectin 9 (Homo sapiens) (UniProt Q9Y336); test: Hs-Siglec9 ALPHAscreen SOP 20170721; design: scale not given: direction of the effect not stated beside the values; conditions: 10 µM
Chain of Sialic acid-binding Ig-like lectin 9 (Homo sapiens) (Q9Y336 whole entry): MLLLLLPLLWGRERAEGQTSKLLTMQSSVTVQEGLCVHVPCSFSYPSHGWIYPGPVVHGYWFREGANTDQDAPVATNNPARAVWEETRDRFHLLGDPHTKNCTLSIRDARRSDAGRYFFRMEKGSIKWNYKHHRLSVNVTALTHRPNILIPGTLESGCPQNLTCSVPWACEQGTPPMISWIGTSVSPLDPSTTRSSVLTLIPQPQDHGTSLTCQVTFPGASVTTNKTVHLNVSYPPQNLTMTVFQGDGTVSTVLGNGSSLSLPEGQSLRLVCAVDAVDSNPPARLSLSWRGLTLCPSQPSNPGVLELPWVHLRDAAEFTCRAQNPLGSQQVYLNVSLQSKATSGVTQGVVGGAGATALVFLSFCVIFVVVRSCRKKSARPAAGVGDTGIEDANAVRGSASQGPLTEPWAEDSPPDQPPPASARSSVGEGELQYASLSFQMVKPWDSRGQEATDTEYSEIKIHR

Trypanosoma cruzi = test: Trypanosoma cruzi phosphomannomutase and mannose-1-phosphate guanylyltransferase assay; assay type: functional; design: scale not given: direction of the effect not stated beside the values; conditions: 10 µM
[6] = target: T3, Arginase-2, mitochondrial (Homo sapiens) (UniProt P78540); test: in vitro enzyme assay to detect the production of urea directly proportional to the activity of Arginase II; assay type: functional; design: scale not given: in the data most compounds retested in dose-response had high values; conditions: 33.3 µM
T3 sequence (whole entry): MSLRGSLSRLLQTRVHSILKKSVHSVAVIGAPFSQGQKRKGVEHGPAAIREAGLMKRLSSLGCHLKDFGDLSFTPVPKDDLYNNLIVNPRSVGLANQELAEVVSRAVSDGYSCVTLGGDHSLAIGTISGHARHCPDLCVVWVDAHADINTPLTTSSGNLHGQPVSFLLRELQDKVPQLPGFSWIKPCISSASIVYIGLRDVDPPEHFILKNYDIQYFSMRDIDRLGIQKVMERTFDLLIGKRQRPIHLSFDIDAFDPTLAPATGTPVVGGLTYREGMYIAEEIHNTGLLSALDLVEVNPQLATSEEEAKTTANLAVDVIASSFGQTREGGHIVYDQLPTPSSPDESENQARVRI

[7] = target: T4, Proteasome subunit beta (Trypanosoma cruzi) (UniProt O96673); test: Trypanosoma cruzi proteasome chymotrypsin-like activity (TcProtChymo) assay.; assay type: functional; design: scale not given: in the data most compounds retested in dose-response had high values; conditions: 9.37 µM
T4 sequence (whole entry): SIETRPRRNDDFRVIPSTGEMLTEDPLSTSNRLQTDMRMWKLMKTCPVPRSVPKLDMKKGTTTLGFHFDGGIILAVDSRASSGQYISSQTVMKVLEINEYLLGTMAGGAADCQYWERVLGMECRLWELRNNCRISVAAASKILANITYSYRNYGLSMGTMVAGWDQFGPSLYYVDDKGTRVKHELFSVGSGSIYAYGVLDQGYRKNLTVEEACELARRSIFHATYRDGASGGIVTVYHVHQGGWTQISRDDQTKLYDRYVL

N/A = test: Trypanosoma cruzi proteasome luciferase counter-screen; assay type: functional; design: scale not given: direction of the effect not stated beside the values; conditions: 9.37 µM
Homo sapiens = organism: Homo sapiens; test: To identify inhibition of the IFN signalling (Jak-Stat) pathway via expression of an eGFP reporter gene under the control of an IFN-stimulated response element (ISRE) containing MxA promoter.; assay type: functional; design: scale not given: direction of the effect not stated beside the values; conditions: 30 µM
[8] = target: T5, Tyrosyl-tRNA synthetase, putative (Trypanosoma cruzi (strain CL Brener)) (UniProt Q4DSP6); test: Trypanosoma cruzi tyrosyl tRNA synthetase (TcYRS) _High Tyrosine SOP; assay type: functional; design: scale not given: in the data most compounds retested in dose-response had high values; conditions: 30 µM
T5 sequence (whole entry): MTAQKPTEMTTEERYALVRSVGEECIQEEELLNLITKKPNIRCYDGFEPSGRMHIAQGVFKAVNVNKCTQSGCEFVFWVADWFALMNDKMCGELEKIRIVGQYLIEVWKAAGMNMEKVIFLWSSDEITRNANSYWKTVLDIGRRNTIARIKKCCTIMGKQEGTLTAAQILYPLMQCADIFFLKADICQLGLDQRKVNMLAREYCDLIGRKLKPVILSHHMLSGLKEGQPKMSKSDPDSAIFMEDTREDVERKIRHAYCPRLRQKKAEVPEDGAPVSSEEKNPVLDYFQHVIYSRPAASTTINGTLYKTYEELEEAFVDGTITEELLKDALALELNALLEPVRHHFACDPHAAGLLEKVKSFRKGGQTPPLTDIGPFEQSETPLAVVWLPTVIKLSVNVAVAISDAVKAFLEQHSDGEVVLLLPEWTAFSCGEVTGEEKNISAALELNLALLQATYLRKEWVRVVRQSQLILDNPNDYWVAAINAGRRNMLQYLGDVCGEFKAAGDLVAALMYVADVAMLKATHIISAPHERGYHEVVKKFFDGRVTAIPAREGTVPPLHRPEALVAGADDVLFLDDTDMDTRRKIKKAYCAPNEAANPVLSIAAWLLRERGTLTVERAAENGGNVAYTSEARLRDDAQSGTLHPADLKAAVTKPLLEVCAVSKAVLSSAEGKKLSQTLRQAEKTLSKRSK

[9] = target: T5, Tyrosyl-tRNA synthetase, putative (Trypanosoma cruzi (strain CL Brener)); test: Trypanosoma cruzi tyrosyl tRNA synthetase (TcYRS) SOP; assay type: functional; design: scale not given: direction of the effect not stated beside the values; conditions: 30 µM
[10] = target: Chromo domain-containing protein 1 (Saccharomyces cerevisiae (strain ATCC 204508 / S288c) (Baker's yeast)) (UniProt P32657); test: ScCHD-1 Enzyme Inhibition Assay; assay type: functional; design: scale not given: in the data most compounds retested in dose-response had high values; conditions: 30 µM
Chain of Chromo domain-containing protein 1 (Saccharomyces cerevisiae (strain ATCC 204508 / S288c) (Baker's yeast)) (P32657 whole entry, the tested form may be a part): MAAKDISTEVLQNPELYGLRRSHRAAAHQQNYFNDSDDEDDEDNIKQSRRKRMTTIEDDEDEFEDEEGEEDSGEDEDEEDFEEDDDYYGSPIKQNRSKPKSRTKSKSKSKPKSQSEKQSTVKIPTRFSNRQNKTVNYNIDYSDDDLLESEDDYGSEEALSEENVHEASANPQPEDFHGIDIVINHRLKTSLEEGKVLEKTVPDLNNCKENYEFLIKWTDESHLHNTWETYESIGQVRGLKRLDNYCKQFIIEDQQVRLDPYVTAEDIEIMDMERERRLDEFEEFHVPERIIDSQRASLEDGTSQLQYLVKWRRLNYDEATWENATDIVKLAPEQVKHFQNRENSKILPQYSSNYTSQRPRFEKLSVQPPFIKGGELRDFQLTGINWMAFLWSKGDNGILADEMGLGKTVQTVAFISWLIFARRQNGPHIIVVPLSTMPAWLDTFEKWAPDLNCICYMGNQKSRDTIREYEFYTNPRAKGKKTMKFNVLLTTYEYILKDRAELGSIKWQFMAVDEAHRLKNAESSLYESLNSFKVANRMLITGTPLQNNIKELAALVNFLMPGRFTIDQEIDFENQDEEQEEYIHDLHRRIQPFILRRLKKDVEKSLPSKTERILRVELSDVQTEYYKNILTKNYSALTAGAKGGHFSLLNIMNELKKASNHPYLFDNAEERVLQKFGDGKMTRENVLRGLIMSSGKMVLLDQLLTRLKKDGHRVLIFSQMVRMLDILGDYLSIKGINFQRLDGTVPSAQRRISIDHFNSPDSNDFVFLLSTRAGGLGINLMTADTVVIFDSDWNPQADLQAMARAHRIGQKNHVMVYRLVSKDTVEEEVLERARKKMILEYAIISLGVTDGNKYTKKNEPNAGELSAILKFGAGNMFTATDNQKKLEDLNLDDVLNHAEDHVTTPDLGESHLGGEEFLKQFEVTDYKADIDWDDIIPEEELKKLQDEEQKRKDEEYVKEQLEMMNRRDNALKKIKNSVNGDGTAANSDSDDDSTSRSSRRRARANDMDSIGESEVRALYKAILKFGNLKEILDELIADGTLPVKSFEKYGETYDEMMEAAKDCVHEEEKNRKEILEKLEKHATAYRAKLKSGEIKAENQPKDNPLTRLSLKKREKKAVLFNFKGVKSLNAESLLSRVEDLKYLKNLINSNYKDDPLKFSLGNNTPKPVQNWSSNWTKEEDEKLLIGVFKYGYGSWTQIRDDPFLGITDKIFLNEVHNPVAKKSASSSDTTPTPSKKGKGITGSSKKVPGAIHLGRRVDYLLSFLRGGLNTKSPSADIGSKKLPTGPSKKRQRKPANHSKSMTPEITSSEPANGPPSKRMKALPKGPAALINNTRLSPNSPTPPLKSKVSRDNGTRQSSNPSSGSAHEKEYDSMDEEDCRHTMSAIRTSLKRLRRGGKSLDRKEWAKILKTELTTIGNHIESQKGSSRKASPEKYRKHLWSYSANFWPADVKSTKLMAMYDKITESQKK

CN1CCc2nc(C3CCN(C(=O)CCC4CCCC4)CC3)ncc2C1
PXC50 ([1]; BOTTOM 0.534632588, HILLSLOPE 1.255840154, MAX_EFFECT 60.86956522, TOP 100.0): 4.14 | PXC50 ([1]; BOTTOM 3.083112022, HILLSLOPE 1.565152708, MAX_EFFECT 54.7024952, TOP 100.0): 4.03 | PXC50 ([1]; BOTTOM -8.837281555, HILLSLOPE 1.047429208, MAX_EFFECT 57.34767025, TOP 100.0): 4.14 | PXC50 ([1]; BOTTOM -19.84781307, HILLSLOPE 1.359990695, MAX_EFFECT 58.41584158, TOP 100.0): 4.22 | PXC50 ([1]; MAX_EFFECT 38.75598086): < 4 | Percent Effect [2]: -2.07% | Percent Effect [3]: 26.7% | Percent Effect [4]: 7.92% | Percent Effect [5]: -1.28% | Percent Effect (Trypanosoma cruzi): 5.51% | Percent Effect [6]: -2.1% | Percent Effect [7]: 27.3% and 36.4% and 44% | Percent Effect (N/A): 6.68% and 6.76% | Percent Effect (Homo sapiens): 23.7% | Percent Effect [8]: 44.7% | Percent Effect [9]: 34.6% | Percent Effect [10]: -8.54%

Cc1nccn1CCCn1cncc1-c1ccc2c(c1)CCC(C)N2C (configuration not stated)
PXC50 ([1]; BOTTOM 4.710746105, HILLSLOPE 1.396694103, MAX_EFFECT 77.77777778, TOP 100.0): 4.36 | PXC50 ([1]; BOTTOM 4.776972445, HILLSLOPE 4.284267496, MAX_EFFECT 55.70469799, TOP 54.26344413): 4.56 | PXC50 ([1]; BOTTOM 5.773645077, HILLSLOPE 1.775302265, MAX_EFFECT 72.6169844, TOP 100.0): 4.22 | PXC50 ([1]; MAX_EFFECT 2.857142857): < 4 | PXC50 ([1]; MAX_EFFECT 4.347826087): < 4

COc1ccccc1C(=O)NC(c1ccccn1)[C@H]1CC[C@H](CN)CC1 (some centres not stated)
PXC50 ([1]; BOTTOM -1.193557467, HILLSLOPE 1.40396169, MAX_EFFECT 57.36568458, TOP 100.0): 4.08 | PXC50 ([1]; BOTTOM -5.444679276, HILLSLOPE 1.669546179, MAX_EFFECT 75.83892617, TOP 100.0): 4.3 | PXC50 ([1]; BOTTOM -12.31313032, HILLSLOPE 1.366255023, MAX_EFFECT 79.86111111, TOP 100.0): 4.41 | PXC50 ([1]; MAX_EFFECT 0.790513834): < 4 | PXC50 ([1]; MAX_EFFECT 6.349206349): < 4

CN(CC1CC1)c1ccc2ccc(C(=O)NCCc3ccccc3)cn12
PXC50 ([1]; BOTTOM 0.351029795, HILLSLOPE 1.115089004, MAX_EFFECT 62.13151927, TOP 107.5835515): 4.12 | PXC50 ([1]; BOTTOM 1.92078188, HILLSLOPE 1.430695014, MAX_EFFECT 75.69444444, TOP 86.56449287): 4.61 | PXC50 ([1]; BOTTOM 2.657056439, HILLSLOPE 1.351512964, MAX_EFFECT 68.11091854, TOP 100.0): 4.19 | PXC50 ([1]; BOTTOM -1.049582542, HILLSLOPE 1.242411624, MAX_EFFECT 75.16778523, TOP 98.82108854): 4.43 | PXC50 ([1]; MAX_EFFECT 50.8411215): < 4
